# In the supplement of paper PMC8728848:
# The full list was thinned out, with the strongest signals kept by preference.
# What was measured:
# Assay in all cases: glycan array binding signal (z-score within array); higher = stronger binding
# Conditions in all cases: glycan notation: IUPAC condensed, linker removed
# [1] = target: Gal(b1-6)Gal
# Procedure, shortened: (§1)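 From the Consortium for Functional Glycomics database, 3228 arrays were curated, keeping only those whose protein sequence was available. Binding is given as a within-array Z-score averaged across arrays sharing a protein sequence and across linkers. Negative Z-scores can be read as non-binding.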
# [2] = target: Gal6S(b1-4)Glc6S
# Procedure, shortened: as §1
# [3] = target: GalNAc(b1-3)GalNAc
# Procedure, shortened: as §1
# [4] = target: GalNAc(b1-4)GlcNAc
# Procedure, shortened: as §1
# [5] = target: GalNAc(b1-6)GalNAc
# Procedure, shortened: as §1
# [6] = target: GalNAc3S(b1-4)GlcNAc
# Procedure, shortened: as §1
# [7] = target: Glc(b1-6)Glc
# Procedure, shortened: as §1
# [8] = target: GlcA(b1-3)GlcNAc
# Procedure, shortened: as §1
# [9] = target: GlcNAc(b1-3)Gal
# Procedure, shortened: as §1
# [10] = target: GlcNAc(b1-3)Gal(b1-4)Glc
# Procedure, shortened: as §1
# [11] = target: GlcNAc(b1-3)Gal(b1-4)GlcNAc(b1-3)Gal(b1-4)GlcNAc(b1-2)Man(a1-3)[GlcNAc(b1-3)Gal(b1-4)GlcNAc(b1-3)Gal(b1-4)GlcNAc(b1-2)Man(a1-6)]Man(b1-4)GlcNAc(b1-4)GlcNAc
# Procedure, shortened: as §1
# [12] = target: GlcNAc(b1-3)[GlcNAc(b1-4)][GlcNAc(b1-6)]GlcNAc
# Procedure, shortened: as §1
# [13] = target: Man(a1-2)Man(a1-6)[Man(a1-3)]Man(a1-6)[Man(a1-2)Man(a1-2)Man(a1-3)]Man
# Procedure, shortened: as §1
# [14] = target: Man(a1-2)Man(a1-6)[Man(a1-3)]Man(a1-6)[Man(a1-2)Man(a1-2)Man(a1-3)]Man(b1-4)GlcNAc(b1-4)GlcNAc
# Procedure, shortened: as §1
# [15] = target: Neu5Ac(a2-3)Gal
# Procedure, shortened: as §1
# [16] = target: Neu5Ac(a2-3)Gal(b1-3)GalNAc(b1-3)Gal(a1-4)Gal(b1-4)Glc
# Procedure, shortened: as §1
# [17] = target: Neu5Ac(a2-3)Gal(b1-3)GlcNAc(b1-2)Man(a1-3)[GlcNAc(b1-4)][Neu5Ac(a2-3)Gal(b1-3)GlcNAc(b1-2)Man(a1-6)]Man(b1-4)GlcNAc(b1-4)GlcNAc
# Procedure, shortened: as §1
# [18] = target: Neu5Ac(a2-3)Gal(b1-4)GlcNAc(b1-2)Man(a1-3)[Neu5Ac(a2-3)Gal(b1-4)GlcNAc(b1-2)Man(a1-6)]Man(b1-4)GlcNAc(b1-4)GlcNAc
# Procedure, shortened: as §1
# [19] = target: Neu5Ac(a2-3)Gal(b1-4)GlcNAc(b1-2)Man(a1-3)[Neu5Ac(a2-3)Gal(b1-4)GlcNAc(b1-2)Man(a1-6)]Man(b1-4)GlcNAc(b1-4)[Fuc(a1-6)]GlcNAc
# Procedure, shortened: as §1
# [20] = target: Neu5Ac(a2-3)Gal(b1-4)GlcNAc(b1-3)Gal(b1-4)GlcNAc(b1-3)[Neu5Ac(a2-3)Gal(b1-4)GlcNAc(b1-3)Gal(b1-4)GlcNAc(b1-6)]GalNAc
# Procedure, shortened: as §1
# [21] = target: Neu5Ac(a2-3)Gal(b1-4)GlcNAc(b1-3)Gal(b1-4)GlcNAc(b1-6)[Gal(b1-3)]GalNAc
# Procedure, shortened: as §1
# [22] = target: Neu5Ac(a2-3)Gal(b1-4)[Fuc(a1-3)]GlcNAc(b1-6)[Gal(b1-3)]GalNAc
# Procedure, shortened: as §1
# [23] = target: Neu5Ac(a2-3)Gal6S(b1-4)GlcNAc
# Procedure, shortened: as §1
# [24] = target: Neu5Ac(a2-3)[GalNAc(b1-4)]Gal(b1-4)GlcNAc
# Procedure, shortened: as §1
# [25] = target: Neu5Ac(a2-6)Gal(b1-4)GlcNAc(b1-2)Man(a1-3)[GlcNAc(b1-2)Man(a1-6)]Man(b1-4)GlcNAc(b1-4)GlcNAc
# Procedure, shortened: as §1
# [26] = target: Neu5Ac(a2-6)Gal(b1-4)GlcNAc(b1-3)Gal(b1-4)GlcNAc(b1-3)Gal(b1-4)GlcNAc
# Procedure, shortened: as §1
# [27] = target: Neu5Ac(a2-6)Gal(b1-4)GlcNAc(b1-3)Gal(b1-4)GlcNAc(b1-3)[Neu5Ac(a2-6)Gal(b1-4)GlcNAc(b1-3)Gal(b1-4)GlcNAc(b1-6)]GalNAc
# Procedure, shortened: as §1
# [28] = target: Neu5Ac(a2-6)Gal(b1-4)GlcNAc6S
# Procedure, shortened: as §1
# [29] = target: Neu5Ac(a2-6)GalNAc(b1-4)GlcNAc
# Procedure, shortened: as §1
# [30] = target: Neu5Ac(a2-6)GalNAc(b1-4)GlcNAc6S
# Procedure, shortened: as §1
# [31] = target: Neu5Ac(a2-8)Neu5Gc(a2-3)Gal(b1-4)GlcNAc
# Procedure, shortened: as §1
binder,measurement,setting,value
"Clec12b (Mus musculus), Q149M0 (protein) MSDEVTYATLMLQDSARVRGNQDGNNLRKEGHPAQSSLWRGAALSLMTLCLVLVTGLVTLATMFLQVSNDINSDSEKLSQLQKSIHPQQDNLSESLNSSRKSLTEESLQSQISALLERQEQMATKLCKEFLIHASDHKCNPCPKTWQWYGNSCYYFSINEEKSWSDSRKDCIDKNATLVKIDSTEERDLLQSQLSLTFSFFWLGLSWNSSGRNWLWEDGSFPPPTLFSDKELASFNGSRDCAYFERGNIYASRCSAEIPWICEKTASLVKTEDLD",glycan array binding signal (z-score),[1],-0.5
same,glycan array binding signal (z-score),[2],1.24
same,glycan array binding signal (z-score),[3],-0.125
same,glycan array binding signal (z-score),[4],0.301
same,glycan array binding signal (z-score),[5],1.14
same,glycan array binding signal (z-score),[6],-0.691
same,glycan array binding signal (z-score),[7],-0.441
same,glycan array binding signal (z-score),[8],-0.05
same,glycan array binding signal (z-score),[9],-0.39
same,glycan array binding signal (z-score),[10],2.54
same,glycan array binding signal (z-score),[11],-0.27
same,glycan array binding signal (z-score),[12],-0.245
same,glycan array binding signal (z-score),[13],-0.526
same,glycan array binding signal (z-score),[14],-0.428
same,glycan array binding signal (z-score),[15],-0.719
same,glycan array binding signal (z-score),[16],-0.593
same,glycan array binding signal (z-score),[17],-0.101
same,glycan array binding signal (z-score),[18],-0.716
same,glycan array binding signal (z-score),[19],11.9
same,glycan array binding signal (z-score),[20],-0.513
same,glycan array binding signal (z-score),[21],-0.721
same,glycan array binding signal (z-score),[22],2.54
same,glycan array binding signal (z-score),[23],-0.451
same,glycan array binding signal (z-score),[24],-0.538
same,glycan array binding signal (z-score),[25],-0.701
same,glycan array binding signal (z-score),[26],-0.719
same,glycan array binding signal (z-score),[27],-0.419
same,glycan array binding signal (z-score),[28],0.459
same,glycan array binding signal (z-score),[29],-0.692
same,glycan array binding signal (z-score),[30],-0.524
same,glycan array binding signal (z-score),[31],-0.719
